Test system: RARg homodimer (NR concentration 270 nM)
Experiment: PBM binding z-score (relative to random genomic background probes); higher = stronger binding; sequences stand for … in GC…GCGATTGACAGCGTAGAATGAAGG
In short: (§1)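 Each nuclear receptor dimer, without ligand, was incubated for 1 h on custom Agilent 4×180K protein-binding microarrays. Binding was detected with antibodies against each partner (one per run), and scanned fluorescence was regression-normalized. The binding z-scores are referenced to random human genomic background probes.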

| Sequence | PBM binding z-score |
| --- | --- |
| GCAGACAGGTGAAACGCAGGTAGCTCAGGGTGGC | -0.0233 |
| AGAATGAGGTTAGGATCAGGGAAACAGAATACAT | 0.965 |
| CAAACTAGGTCACCGGAAGGTCACAGTCCGCATG | 7.76 |
| TGAATCAGGTTAAAGATCAGGGAACGTGGCGTCG | 0.611 |
| ATCGAAAGGTCGAGGTGAGTAAAGAGAAAGGGAA | 4.38 |
| GCATATAGGTAATACCAGGTGAAAGTCCGATTGT | 0.193 |
| CCGACTGGGGCAGAAAGGTAACCATACCATCCGG | 0.586 |
| TCTTGTAGATCAACAGGAGGTTAAGAAAGATCGA | 0.306 |
| GCTGCTAGGTCAACTAATGGTCAGCTAAAGCTCG | 5.52 |
| GCGACTGGGGCAAGGCAGGTTACCATAAGGTTGG | 0.635 |
| ATATGTAGGTTAACGGGTCATTCAGTTTGCGCAT | 2.62 |
| GCTCGGAGAACAAGGTCAGAGCTTTGTCCGTAGA | 2.24 |
| CCTTACGGGTCCCGAGGTTATAGCACGACGAGCG | 0.388 |
| CCTTACGGGTCACGAGGTTATATCACGACGAGCG | 5.48 |
| GATCGGAGGACAAGGTCAGAGCTTTGTCCGTAGA | 3.57 |
| ATATGTAGGTTACATACGGGTCATTCAGGCTATG | 2.41 |
| GCAAACAGGTGAAACGCAGGTAACTCAGGGTGGC | 0.0633 |
| TCTTGTAGATCAACAGGAGGTCAAGAAAGATCGA | 2.84 |
| TGAATGAGGTTAAAGATCAGGAAACGTGGCGTCG | 1.23 |
| GCTGCTATGTCAACTGATGGTCAGCTAAAGCTCG | 0.101 |

| Sequence | PBM binding z-score |
| --- | --- |
| TAGCCTAGTTCAGATCGGGCCAGTATACGCTATA | 0.216 |
| TCTTGTAGATCACCAGGAGGTTAAGAAAGATCGA | 0.275 |
| TGAATGAGGTTAAAGATCAGGGATCGTGGCGTCG | 1.11 |
| TAGCCTAGGTCAGATCTGGCCAGTATACGCTATA | 3.49 |
| TAGCCTAGGTCATGGGCCACTATACCACGCGAAC | 4.64 |
| GCTGCTAGGTCAACTGATGGACAGCTAAAGCTCG | 5.36 |
| CGTCCAAGGTCATAGGACGTCAGTGAAGACAGAT | 5.4 |
| CGTGCAAGGTCAAGGTCAGTGAAAGAGACTCGAA | 7.64 |
| ACTTACGGGTCAACGTGGTTATAGCACGCGTATA | 5.16 |
| ACTAGCAGGCCAACGGTCACTCAAGATTAGTCCG | 1.57 |
| ATCGAAAGGTCGTAGGTGAGTATACCCACCCGAA | 3.9 |
| CCAACTGGGCCATCAGGTCATTGATATCAACGTT | 2.2 |
| CGTCCAAGGTCATAGGCGGTCAGTGAAGACAGAT | 6.4 |
| CCGACTAGGTTATGGGGCATTCAGGCAACGGTGA | 0.34 |
| TTACCAAGGTGGAAGGTCGTTGATGCACGCCTTG | 0.158 |
| CGTACAAGGTCAGCAGGTCAGTGAAAGCGACGTG | 6.72 |
| CCTACTGGGCCATAAAGGTCATTGATGCCGATAA | 3.88 |
| ATCGAAAGGTCGAAGGTGAGTAAACCCACCCGAA | 3.92 |
| AGTCAAAATTCAGGACGAGGTAACGTAAAGCACG | 0.422 |
| GATACATGGTCAGCTAGAGGCCAGAGTATGGAAA | 0.818 |

Test system: RXRa DBDmut IVT, anti-RXR (DBD mutation: RXRa K156A/R161A, NR concentration 90 nM)
Experiment: as above
In short: as §1

| Sequence | PBM binding z-score |
| --- | --- |
| GCAGACAGGTGAAACGCAGGTAGCTCAGGGTGGC | -0.578 |
| AGAATGAGGTTAGGATCAGGGAAACAGAATACAT | 0.213 |
| CAAACTAGGTCACCGGAAGGTCACAGTCCGCATG | 2.19 |
| TGAATCAGGTTAAAGATCAGGGAACGTGGCGTCG | -0.0911 |
| ATCGAAAGGTCGAGGTGAGTAAAGAGAAAGGGAA | 0.813 |
| GCATATAGGTAATACCAGGTGAAAGTCCGATTGT | 0.247 |
| CCGACTGGGGCAGAAAGGTAACCATACCATCCGG | -1.12 |
| TCTTGTAGATCAACAGGAGGTTAAGAAAGATCGA | 0.35 |
| GCTGCTAGGTCAACTAATGGTCAGCTAAAGCTCG | 1.38 |
| GCGACTGGGGCAAGGCAGGTTACCATAAGGTTGG | -1.16 |
| ATATGTAGGTTAACGGGTCATTCAGTTTGCGCAT | 1.46 |
| GCTCGGAGAACAAGGTCAGAGCTTTGTCCGTAGA | 0.418 |
| CCTTACGGGTCCCGAGGTTATAGCACGACGAGCG | -1.34 |
| CCTTACGGGTCACGAGGTTATATCACGACGAGCG | 1.94 |
| GATCGGAGGACAAGGTCAGAGCTTTGTCCGTAGA | 0.217 |
| ATATGTAGGTTACATACGGGTCATTCAGGCTATG | 0.906 |
| GCAAACAGGTGAAACGCAGGTAACTCAGGGTGGC | -0.459 |
| TCTTGTAGATCAACAGGAGGTCAAGAAAGATCGA | 0.518 |
| TGAATGAGGTTAAAGATCAGGAAACGTGGCGTCG | 1.25 |
| GCTGCTATGTCAACTGATGGTCAGCTAAAGCTCG | 0.137 |

| Sequence | PBM binding z-score |
| --- | --- |
| TAGCCTAGTTCAGATCGGGCCAGTATACGCTATA | 0.421 |
| TCTTGTAGATCACCAGGAGGTTAAGAAAGATCGA | 0.396 |
| TGAATGAGGTTAAAGATCAGGGATCGTGGCGTCG | 0.89 |
| TAGCCTAGGTCAGATCTGGCCAGTATACGCTATA | -0.24 |
| TAGCCTAGGTCATGGGCCACTATACCACGCGAAC | 0.641 |
| GCTGCTAGGTCAACTGATGGACAGCTAAAGCTCG | 1.28 |
| CGTCCAAGGTCATAGGACGTCAGTGAAGACAGAT | 3.74 |
| CGTGCAAGGTCAAGGTCAGTGAAAGAGACTCGAA | 3.8 |
| ACTTACGGGTCAACGTGGTTATAGCACGCGTATA | 2.08 |
| ACTAGCAGGCCAACGGTCACTCAAGATTAGTCCG | -0.139 |
| ATCGAAAGGTCGTAGGTGAGTATACCCACCCGAA | 1.21 |
| CCAACTGGGCCATCAGGTCATTGATATCAACGTT | 0.763 |
| CGTCCAAGGTCATAGGCGGTCAGTGAAGACAGAT | 3.89 |
| CCGACTAGGTTATGGGGCATTCAGGCAACGGTGA | -0.142 |
| TTACCAAGGTGGAAGGTCGTTGATGCACGCCTTG | -0.443 |
| CGTACAAGGTCAGCAGGTCAGTGAAAGCGACGTG | 3.07 |
| CCTACTGGGCCATAAAGGTCATTGATGCCGATAA | 0.623 |
| ATCGAAAGGTCGAAGGTGAGTAAACCCACCCGAA | 1.23 |
| AGTCAAAATTCAGGACGAGGTAACGTAAAGCACG | -0.303 |
| GATACATGGTCAGCTAGAGGCCAGAGTATGGAAA | -0.556 |
